Results published in the supplement of paper PMC11732987, “Enantioselective OTUD7B fragment discovery through chemoproteomics screening and high-throughput optimisation” (Communications Chemistry, 2025).

Columns and labels:
Test in all cases: log2 ratio of Biotin-Ahx-Ub-VS probe labelling (fragment/DMSO); higher = less target engagement (more negative = stronger competition), active = hit call of the paper (q ≤ 0.05, log2 ratio ≤ -1)
Conditions in all cases: compound concentration: 200 uM; treatment time: 3 h
[1] = biological target: T1, USP19 (UniProt O94966)
T1 sequence (whole entry): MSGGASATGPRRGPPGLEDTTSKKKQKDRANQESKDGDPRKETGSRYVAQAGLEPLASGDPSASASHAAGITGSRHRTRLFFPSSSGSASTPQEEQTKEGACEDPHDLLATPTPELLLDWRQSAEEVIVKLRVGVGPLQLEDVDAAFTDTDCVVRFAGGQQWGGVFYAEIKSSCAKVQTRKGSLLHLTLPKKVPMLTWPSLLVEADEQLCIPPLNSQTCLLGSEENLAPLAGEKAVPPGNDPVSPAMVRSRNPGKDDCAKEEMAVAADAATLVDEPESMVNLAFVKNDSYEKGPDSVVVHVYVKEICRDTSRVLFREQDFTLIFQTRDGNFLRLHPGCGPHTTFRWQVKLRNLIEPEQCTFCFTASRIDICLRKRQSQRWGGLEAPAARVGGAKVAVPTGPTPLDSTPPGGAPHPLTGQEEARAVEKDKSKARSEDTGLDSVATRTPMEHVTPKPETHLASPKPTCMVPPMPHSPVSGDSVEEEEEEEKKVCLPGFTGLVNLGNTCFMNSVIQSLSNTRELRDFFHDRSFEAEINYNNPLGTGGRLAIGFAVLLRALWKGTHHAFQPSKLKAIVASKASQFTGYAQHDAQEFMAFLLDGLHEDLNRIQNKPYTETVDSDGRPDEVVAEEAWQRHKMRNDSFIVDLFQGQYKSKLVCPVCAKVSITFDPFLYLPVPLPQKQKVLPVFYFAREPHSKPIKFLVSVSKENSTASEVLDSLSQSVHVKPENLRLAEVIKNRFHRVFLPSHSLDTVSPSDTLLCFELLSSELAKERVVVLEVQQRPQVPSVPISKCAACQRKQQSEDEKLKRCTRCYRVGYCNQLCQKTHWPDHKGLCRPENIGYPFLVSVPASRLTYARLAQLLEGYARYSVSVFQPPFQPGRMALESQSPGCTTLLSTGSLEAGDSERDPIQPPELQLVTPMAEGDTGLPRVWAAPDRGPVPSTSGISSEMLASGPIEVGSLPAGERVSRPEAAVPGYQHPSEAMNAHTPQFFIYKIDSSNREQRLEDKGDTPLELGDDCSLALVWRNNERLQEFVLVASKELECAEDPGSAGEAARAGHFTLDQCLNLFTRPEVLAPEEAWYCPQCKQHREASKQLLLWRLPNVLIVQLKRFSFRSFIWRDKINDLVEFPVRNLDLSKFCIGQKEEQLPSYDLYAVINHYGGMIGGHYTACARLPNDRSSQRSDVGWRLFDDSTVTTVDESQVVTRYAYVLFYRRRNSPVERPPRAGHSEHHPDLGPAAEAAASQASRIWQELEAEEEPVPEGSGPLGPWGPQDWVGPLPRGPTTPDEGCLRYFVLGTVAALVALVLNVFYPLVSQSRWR
In short: (§1)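 The table lists average log2 ratios of fragment over vehicle, from an unpaired t-test on global-median-normalised Spectronaut label-free quantities. Proteins with ≥2 unique peptides were used. Samples were HEK293T lysate (495 µg) treated in triplicate with fragment at 200 µM or vehicle for 3 h, then with Biotin-Ahx-Ub-VS (0.5 µM final) for 1 h, with labelled DUBs NeutrAvidin-enriched and run by diaPASEF LC-MS/MS.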

[2] = biological target: T2, USP22 (UniProt Q9UPT9)
T2 sequence (whole entry): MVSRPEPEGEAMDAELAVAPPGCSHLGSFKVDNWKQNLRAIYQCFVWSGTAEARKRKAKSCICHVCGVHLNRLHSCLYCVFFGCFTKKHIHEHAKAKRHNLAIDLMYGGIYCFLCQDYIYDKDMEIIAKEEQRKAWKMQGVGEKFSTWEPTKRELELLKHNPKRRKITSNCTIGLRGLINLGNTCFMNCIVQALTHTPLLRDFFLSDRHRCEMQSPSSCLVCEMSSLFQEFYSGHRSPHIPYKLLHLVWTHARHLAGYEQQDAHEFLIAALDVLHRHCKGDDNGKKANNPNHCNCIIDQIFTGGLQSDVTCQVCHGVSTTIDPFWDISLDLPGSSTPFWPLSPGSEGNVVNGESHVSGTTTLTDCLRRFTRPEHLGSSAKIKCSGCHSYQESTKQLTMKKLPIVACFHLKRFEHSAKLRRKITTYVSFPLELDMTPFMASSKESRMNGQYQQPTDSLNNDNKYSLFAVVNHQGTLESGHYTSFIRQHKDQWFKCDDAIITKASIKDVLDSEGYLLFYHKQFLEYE
In short: as §1

[3] = biological target: USP24 (UniProt Q9UPU5)
In short: as §1

[4] = biological target: T3, USP25 (UniProt Q9UHP3)
T3 sequence (whole entry): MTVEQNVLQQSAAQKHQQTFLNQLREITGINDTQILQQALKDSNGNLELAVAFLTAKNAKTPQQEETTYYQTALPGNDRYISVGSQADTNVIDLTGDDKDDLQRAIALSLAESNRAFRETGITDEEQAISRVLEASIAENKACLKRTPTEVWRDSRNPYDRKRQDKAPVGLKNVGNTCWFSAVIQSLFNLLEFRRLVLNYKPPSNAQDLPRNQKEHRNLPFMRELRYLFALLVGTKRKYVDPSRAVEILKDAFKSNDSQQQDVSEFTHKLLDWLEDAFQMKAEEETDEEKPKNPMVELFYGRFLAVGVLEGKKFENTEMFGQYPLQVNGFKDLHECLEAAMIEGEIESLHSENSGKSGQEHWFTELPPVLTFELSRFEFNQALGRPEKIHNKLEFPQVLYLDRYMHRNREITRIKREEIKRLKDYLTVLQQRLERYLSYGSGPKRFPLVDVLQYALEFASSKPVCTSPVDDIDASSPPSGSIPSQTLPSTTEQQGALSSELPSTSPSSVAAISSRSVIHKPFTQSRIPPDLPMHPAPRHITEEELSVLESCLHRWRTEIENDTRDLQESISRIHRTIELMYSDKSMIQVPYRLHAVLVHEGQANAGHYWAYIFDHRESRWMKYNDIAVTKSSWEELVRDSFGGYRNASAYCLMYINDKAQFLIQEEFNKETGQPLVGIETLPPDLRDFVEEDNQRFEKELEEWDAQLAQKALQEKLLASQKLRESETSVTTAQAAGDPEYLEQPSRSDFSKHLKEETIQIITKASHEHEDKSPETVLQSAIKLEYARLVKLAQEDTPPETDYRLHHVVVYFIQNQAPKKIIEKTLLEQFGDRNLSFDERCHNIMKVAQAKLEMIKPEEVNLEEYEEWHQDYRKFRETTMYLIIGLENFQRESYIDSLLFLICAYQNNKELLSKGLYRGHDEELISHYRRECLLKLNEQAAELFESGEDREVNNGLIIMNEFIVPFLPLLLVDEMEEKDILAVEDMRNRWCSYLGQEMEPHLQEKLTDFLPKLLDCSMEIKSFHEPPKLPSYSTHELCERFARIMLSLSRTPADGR
In short: as §1

[5] = biological target: T4, USP28 (UniProt Q96RU2)
T4 sequence (whole entry): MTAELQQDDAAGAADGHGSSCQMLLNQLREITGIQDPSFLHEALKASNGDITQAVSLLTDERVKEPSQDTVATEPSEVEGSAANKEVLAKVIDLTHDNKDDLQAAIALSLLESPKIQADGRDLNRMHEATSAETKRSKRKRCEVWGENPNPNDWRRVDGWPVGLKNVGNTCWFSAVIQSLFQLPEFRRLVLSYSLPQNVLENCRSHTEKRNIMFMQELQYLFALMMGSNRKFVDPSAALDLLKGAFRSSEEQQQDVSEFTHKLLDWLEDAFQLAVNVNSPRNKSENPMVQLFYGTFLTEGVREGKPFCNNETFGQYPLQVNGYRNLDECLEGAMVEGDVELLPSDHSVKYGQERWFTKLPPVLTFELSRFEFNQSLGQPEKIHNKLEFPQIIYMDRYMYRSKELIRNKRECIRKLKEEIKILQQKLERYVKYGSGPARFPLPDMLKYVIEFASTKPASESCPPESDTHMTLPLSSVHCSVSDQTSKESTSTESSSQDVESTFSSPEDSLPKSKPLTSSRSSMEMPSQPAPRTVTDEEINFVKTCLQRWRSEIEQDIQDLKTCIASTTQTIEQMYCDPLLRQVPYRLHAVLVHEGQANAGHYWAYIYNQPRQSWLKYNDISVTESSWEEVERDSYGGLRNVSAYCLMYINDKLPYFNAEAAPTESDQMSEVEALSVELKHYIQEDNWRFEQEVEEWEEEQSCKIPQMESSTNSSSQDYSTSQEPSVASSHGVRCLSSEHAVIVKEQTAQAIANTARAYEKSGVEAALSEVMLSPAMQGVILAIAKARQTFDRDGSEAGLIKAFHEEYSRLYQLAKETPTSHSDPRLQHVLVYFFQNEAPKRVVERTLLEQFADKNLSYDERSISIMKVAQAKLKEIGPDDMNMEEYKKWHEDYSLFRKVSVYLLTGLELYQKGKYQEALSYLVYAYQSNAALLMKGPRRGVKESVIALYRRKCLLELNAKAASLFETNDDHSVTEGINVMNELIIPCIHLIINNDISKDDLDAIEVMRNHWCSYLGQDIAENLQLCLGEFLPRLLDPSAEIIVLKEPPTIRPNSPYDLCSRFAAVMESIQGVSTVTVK
In short: as §1

Measured: log2 ratio of Biotin-Ahx-Ub-VS probe labelling

Chain of USP24 (Q9UPU5 whole entry): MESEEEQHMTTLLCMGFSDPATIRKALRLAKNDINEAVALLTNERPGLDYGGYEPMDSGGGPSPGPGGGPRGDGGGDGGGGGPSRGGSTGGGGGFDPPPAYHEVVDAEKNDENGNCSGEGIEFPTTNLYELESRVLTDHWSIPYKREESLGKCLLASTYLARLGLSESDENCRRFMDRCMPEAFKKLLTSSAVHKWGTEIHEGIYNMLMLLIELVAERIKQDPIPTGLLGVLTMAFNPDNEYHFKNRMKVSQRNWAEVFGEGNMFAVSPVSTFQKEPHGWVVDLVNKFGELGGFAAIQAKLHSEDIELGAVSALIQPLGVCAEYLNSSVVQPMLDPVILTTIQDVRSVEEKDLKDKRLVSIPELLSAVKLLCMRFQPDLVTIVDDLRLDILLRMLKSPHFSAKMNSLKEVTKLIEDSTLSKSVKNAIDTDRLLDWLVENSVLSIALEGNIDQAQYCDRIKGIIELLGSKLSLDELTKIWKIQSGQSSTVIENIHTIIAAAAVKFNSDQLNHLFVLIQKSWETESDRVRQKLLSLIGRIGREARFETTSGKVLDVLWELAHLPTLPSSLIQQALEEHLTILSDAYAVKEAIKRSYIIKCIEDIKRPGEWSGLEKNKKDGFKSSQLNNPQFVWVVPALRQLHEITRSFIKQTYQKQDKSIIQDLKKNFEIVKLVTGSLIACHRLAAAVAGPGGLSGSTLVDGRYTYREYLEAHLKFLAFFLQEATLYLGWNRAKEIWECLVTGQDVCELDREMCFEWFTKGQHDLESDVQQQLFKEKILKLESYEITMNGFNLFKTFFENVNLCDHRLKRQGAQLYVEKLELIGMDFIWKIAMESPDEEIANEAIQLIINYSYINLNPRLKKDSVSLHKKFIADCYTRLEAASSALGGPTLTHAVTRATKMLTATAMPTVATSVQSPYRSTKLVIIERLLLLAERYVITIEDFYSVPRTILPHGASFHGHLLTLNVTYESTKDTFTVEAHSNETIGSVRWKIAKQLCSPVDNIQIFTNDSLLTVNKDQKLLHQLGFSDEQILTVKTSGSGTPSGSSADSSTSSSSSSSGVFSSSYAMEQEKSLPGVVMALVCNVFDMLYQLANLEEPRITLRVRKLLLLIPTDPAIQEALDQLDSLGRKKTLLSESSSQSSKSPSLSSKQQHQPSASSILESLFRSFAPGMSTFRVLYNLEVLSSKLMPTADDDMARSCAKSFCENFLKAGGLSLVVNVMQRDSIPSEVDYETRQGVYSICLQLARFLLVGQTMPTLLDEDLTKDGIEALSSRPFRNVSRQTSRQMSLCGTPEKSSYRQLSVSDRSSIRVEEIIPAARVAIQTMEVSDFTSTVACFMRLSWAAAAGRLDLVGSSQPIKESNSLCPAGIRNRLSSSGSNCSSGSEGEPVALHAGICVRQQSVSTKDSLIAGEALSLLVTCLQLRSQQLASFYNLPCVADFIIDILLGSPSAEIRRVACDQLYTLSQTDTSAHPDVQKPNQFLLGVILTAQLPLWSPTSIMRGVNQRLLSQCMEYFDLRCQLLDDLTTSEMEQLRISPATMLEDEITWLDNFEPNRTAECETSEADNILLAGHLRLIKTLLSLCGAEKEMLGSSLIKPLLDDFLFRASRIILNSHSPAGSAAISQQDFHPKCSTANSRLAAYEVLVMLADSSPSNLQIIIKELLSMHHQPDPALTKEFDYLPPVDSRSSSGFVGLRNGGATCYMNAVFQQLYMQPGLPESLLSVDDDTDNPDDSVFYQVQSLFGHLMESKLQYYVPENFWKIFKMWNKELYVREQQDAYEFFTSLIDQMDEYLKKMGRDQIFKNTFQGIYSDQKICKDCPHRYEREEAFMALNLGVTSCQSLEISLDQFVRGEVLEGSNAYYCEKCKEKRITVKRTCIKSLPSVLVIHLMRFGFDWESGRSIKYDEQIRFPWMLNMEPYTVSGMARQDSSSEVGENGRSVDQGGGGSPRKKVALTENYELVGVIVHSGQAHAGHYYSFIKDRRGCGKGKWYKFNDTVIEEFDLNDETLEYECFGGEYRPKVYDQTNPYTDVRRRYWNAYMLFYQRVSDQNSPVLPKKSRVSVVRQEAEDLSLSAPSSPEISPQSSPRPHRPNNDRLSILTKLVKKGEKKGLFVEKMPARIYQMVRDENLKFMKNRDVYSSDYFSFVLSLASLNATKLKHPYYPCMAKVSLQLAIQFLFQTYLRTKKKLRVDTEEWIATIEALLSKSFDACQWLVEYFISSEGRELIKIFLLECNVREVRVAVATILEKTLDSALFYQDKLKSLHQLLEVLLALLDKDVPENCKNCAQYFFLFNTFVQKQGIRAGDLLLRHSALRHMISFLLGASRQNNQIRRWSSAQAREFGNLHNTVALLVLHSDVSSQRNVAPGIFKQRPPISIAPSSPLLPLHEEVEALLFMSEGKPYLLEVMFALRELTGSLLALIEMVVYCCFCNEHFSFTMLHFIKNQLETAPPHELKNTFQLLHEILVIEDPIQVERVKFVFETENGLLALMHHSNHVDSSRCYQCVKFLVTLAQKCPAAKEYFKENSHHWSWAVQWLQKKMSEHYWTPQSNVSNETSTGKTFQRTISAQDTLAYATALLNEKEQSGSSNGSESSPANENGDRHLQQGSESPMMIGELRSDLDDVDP

O=C(CCl)NCCc1cccc2ccccc12
inactive: [1] 0.0202 | [2] -0.385 | [3] -0.0928 | [4] -0.0781 | [5] -0.212
